uPA surface inh – blocks generation of uPA at the cell surface. Potency, µM (doses to about 38.3 µM), for the others: at the highest dose activity change, negative = inhibition, most hits filed as inhibitors. 330,000 compounds, 0.31% hits. cell surface uPA generation assay, qHTS; active = well fitted inhibition curve with a large enough effect; inconclusive = small, poorly fitted or top-dose-only effect; inactive = no such curve, though single readings can be large or run the other way; tested in mouse RAW 264.7 cells; also: potency is read from the fitted curve at half-maximal effect; % is scaled to controls: 0 for no effect and ±100 for the full control effect; nearly all actives have a fitted effect of over 55% in size
PLK1 PBD block – blocks phosphopeptide binding to human PLK1 polo-box domain | P53350 | Plk1 PBD binding of FITC phosphopeptide, fluorescence polarization | Potency, µM, for the others: max response, negative = inhibition, hits mostly inhibitors | 360,000 compounds, 2.8% hits | AID 720504; also: potency is read from the fitted curve at half-maximal effect; series mostly up to about 57 µM; % is scaled to controls: 0 for no effect and ±100 for the full control effect; nearly all actives have a fitted effect of over 65% in size
PTAP TSG101 blk – blocks PTAP/TSG101 interaction to inhibit HIV-1 budding. Q99816. Fluorescence polarization, FITC-PTAP peptide / Tsg101 binding. Potency, µM (series often up to 115 µM), for inactives: top-dose activity change, negative = inhibition, hits mostly inhibitors. 340,000 tested, under 10 active. AID 493005; active = well fitted inhibition curve with a large enough effect in the main read-out, with a control signal flat, not every such curve was filed as active; inconclusive = small, poorly fitted or top-dose-only effect, or effect the other way, or a change in a side signal; inactive = no such curve, though single readings can be large or run the other way; also: potency is read from the fitted curve at half-maximal effect; % of control where 0% means no effect
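Steps: Tsg101 binding domain dispensed (10 uM final), compounds pinned in DMSO, FITC-labeled PTAP-motif peptide added (50 nM final); after 20 min binding at room temperature, polarization measured.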
TSHR antag – blocks TSH signaling through the human TSH receptor. activity change, negative = inhibition, % at 11.5 µM. 330,000 compounds, 0.2% hits. P16473. TSHR-expressing cells, TSH-stimulated cAMP HTRF, 2 h; stronger effect = lower value;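 active = activity change below a set negative limit, meaning inhibition stronger than a set level, cut at about -70% in these data; inconclusive = activity change between two set negative limits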; also: % is scaled to controls: 0 for no effect and ±100 for the full control effect
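Competitive HTRF cAMP read-out (cryptate anti-cAMP antibody, cAMP-d2; 30 min, room temperature) in freshly harvested TSHR cells. Compounds added before TSH at EC80 (4nM final), followed by 2 hours' incubation at 37 deg C.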
VDR inh – blocks the human vitamin D receptor; P11473; VDR-SRC2-3 peptide fluorescence polarization, 2 h; Potency, µM, without a hit: max response, negative = inhibition, hits mostly inhibitors; 400,000 compounds, 0.93% hits; also: potency is read from the fitted curve at half-maximal effect; % is scaled to controls: 0 for no effect and ±100 for the full control effect
Target sequence (P11473 whole entry, looked up): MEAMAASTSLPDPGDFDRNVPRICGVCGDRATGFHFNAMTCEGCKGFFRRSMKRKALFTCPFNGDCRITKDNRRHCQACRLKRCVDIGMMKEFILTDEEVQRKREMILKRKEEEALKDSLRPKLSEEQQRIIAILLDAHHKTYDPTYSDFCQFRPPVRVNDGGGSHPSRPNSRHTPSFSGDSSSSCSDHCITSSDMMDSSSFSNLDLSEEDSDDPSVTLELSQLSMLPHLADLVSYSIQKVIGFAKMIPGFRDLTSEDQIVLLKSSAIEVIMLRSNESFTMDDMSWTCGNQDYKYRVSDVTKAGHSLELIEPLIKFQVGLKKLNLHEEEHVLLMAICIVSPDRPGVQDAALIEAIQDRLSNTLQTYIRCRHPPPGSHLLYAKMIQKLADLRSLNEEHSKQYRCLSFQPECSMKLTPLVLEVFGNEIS
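Signal is fluorescence polarization, reporting how far test compounds block the interaction of VDR with the SRC2-3 coregulator peptide after a 2 h room-temperature incubation.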
* marks the source's active call; other numbers are inactive results; u = inconclusive; x = no result shown; ! = not active in a repeat. In the library only some 3.1% were active in any assay of this set; here they are far more common. Unless noted, calls follow the shape of the dose curve; as a rule, active = well fitted curve in the direction sought with a large enough effect; inconclusive = small, poorly fitted or top-dose-only effect, or another doubt; inactive = no such curve, though single readings can be large; an effect the other way counts as inactive or inconclusive.

SMILES	uPA surface inh	PLK1 PBD block	PTAP TSG101 blk	TSHR antag	VDR inh
CC(C)(C)OC(=O)N1CCC(c2c(C(=O)NCCN3CCOCC3)cnn2-c2ccccc2)CC1	x	x	x	x	6%
COc1ccc(-c2[nH]c(-c3ccc(O)cc3)nc2-c2ccccc2)cc1	x	x	x	x	1%
O=C1SC(Cc2ccccc2)C(=O)N1c1ccccc1 (centres undefined)	2%	-11%	0%	-8	-5%
Cc1cc(=O)[nH]c(N/N=C/c2cc(C)n(CC(F)(F)F)c2C)n1	0.25µM*	-8%	-1%	-3	7%
C=CCn1c(SCc2cccc(C#N)c2)nnc1-c1ccccc1O	16%	27µM*	2%	1	-26%
O=C(O)c1ccc(N2CC3CC(C2)c2cccc(=O)n2C3)c(NC(=S)Nc2ccc(Br)cc2)c1 (centres undefined)	1%	19µM*	-2%	8	u
COc1ccc(CCNC(=O)Nc2nnc([C@H]3C[C@H](O)[C@@H](CO)O3)s2)cc1OC	x	1%	x	x	x
CCOc1cc(/C=N/O)ccc1OCc1ccc(F)cc1	-4%	24µM*	-1%	3	50µM*
Cc1ccc(OCC(=O)Nc2ccccc2C(=O)OCc2cc(=O)n3ccsc3n2)cc1	x	x	x	x	10%
C=CCN(CC=C)C(=S)NC(=O)/C=C/c1ccc(C)cc1	1%	7%	-3%	8	0%
O=C(NCCc1ccc(F)cc1)c1cc2ccccc2oc1=O	8%	-5%	-5%	-14	-10%
Cc1ccc(NC(=O)c2cncc(Br)c2)cc1S(=O)(=O)N(C)C	-2%	15µM*	-1%	4	45µM*
COc1ccccc1C(=O)Nc1cc2c(cc1C(=O)O)OCCCO2	-4%	-5%	2%	10	-1%
COc1ccc(/C(=C/Nc2cccc(Br)c2)C(C)=O)cc1OC	-6%	27µM*	-1%	-1	4%
COc1ccc2oc(=O)cc(CN3CCN(C(=O)c4ccccc4Br)CC3)c2c1	x	x	x	x	15%
CN(C)CCC(=O)c1ccc(Cl)cc1	-11%	4.2µM*	0%	-3	-24%
CC(CNC(=O)c1nnc(Cc2ccc(F)cc2)o1)c1ccccc1 (centres undefined)	x	x	x	x	13%
O=C1OC(Nc2nccs2)c2ccccc21 (centres undefined)	3%	24µM*	-8%	-12	u
O=c1c(-c2ccc(Cl)cc2)nc2cnc(N3CCOCC3)nc2n1CCc1ccccc1	x	x	x	x	-6%
COC(=O)CS(=O)(=O)c1cccc2cccnc12	-2%	30µM*	-5%	-3	-13%
CCCc1nc2nc(C)c(NS(=O)(=O)c3ccc(C(C)(C)C)cc3)c(=O)n2[nH]1	-2%	-6%	-8%	10	-14%
O=C(Nc1ccc(F)cc1)Nc1nnc(Cc2ccccc2F)s1	7%	17µM*	0%	-11	71µM*
COc1ccc2c(c1)OC/C(=C/c1ccc(OC)c(OC)c1)C2=O	x	x	x	x	22µM*
COCCNC(=O)C(c1ccc(C)o1)N(CCOC)C(=O)Cn1nnc2ccccc21 (centres undefined)	3%	27µM*	-3%	3	-25%
CCCCn1c(SCc2ccc(Cl)cc2)nc2c1c(=O)[nH]c(=O)n2C	-19%	21µM*	-7%	8	89µM*
SMILES	uPA surface inh	PLK1 PBD block	PTAP TSG101 blk	TSHR antag	VDR inh
O=C(Nc1cccc(F)c1)c1oc2ccccc2c1NC(=O)C12CC3CC(CC(C3)C1)C2	x	x	x	x	1%
CCCC(C)c1nnc(NC(=O)CCS(=O)(=O)Cc2ccccc2)s1 (centres undefined)	-1%	13µM*	-3%	-2	u
CCOc1cc(/C=C2\SC(=O)N(CC(=O)Nc3ccccc3F)C2=O)cc([N+](=O)[O-])c1O	2%	24µM*	-3%	-11	u
O=C(Nc1cccc(-n2cccn2)c1)C1CCCN(Cc2cc3ccccc3[nH]2)C1 (centres undefined)	2%	21µM*	-2%	-5	u
COC(=O)[C@H](COC(C)(C)C)NC(=O)O[C@H]1C(=O)c2cc(OC)ccc2O[C@@H]1c1ccc(OC)c(Br)c1	x	x	x	x	0%
COC(=O)c1ccc(C2NC(=O)c3c(sc(C)c3C)N2)cc1 (centres undefined)	8%	27µM*	2%	-5	-10%
CC1CCc2c(sc3ncnc(SCC(=O)Nc4ccc(C(=O)O)cc4)c23)C1 (centres undefined)	0%	60µM*	-7%	-18	2%
Cn1ncc2c(=S)[nH]c(=S)[nH]c21	x	27µM*	x	x	x
COc1cccc(/C=N/NC(=O)c2c(C)nc3ccc(Br)cn23)c1O	4.5µM*	u	-1%	-4	-10%
CN(C)c1ccc(NC(=S)Nc2ccc3c(c2)c(=O)n(C)n3-c2ccc(C(C)(C)C)cc2)cc1	x	27µM*	x	x	x
CC[n+]1c(/C=C2/C=C(C)CC(C)(C)C2)sc2ccc(OC)cc21	-10%	21µM*	-2%	16	u
CCCc1nc2ccc(NC(=O)c3cccs3)cc2c(=O)n1Cc1ccccc1Cl	1%	30µM*	-3%	-3	u
Nc1nc(Cl)nc2c1ncn2[C@@H]1O[C@H](COP(=O)(O)OP(=O)(O)OP(=O)(O)O)[C@@H](O)[C@H]1O	x	x	x	-6	2%
Cc1nn(CCC#N)c2nc(-c3ccccc3)cc(C(F)(F)F)c12	2%	-2%	-3%	13	-5%
Cn1c(-c2ccccc2)c(C(=O)CC#N)c2ccccc21	-4%	-6%	-7%	10	-14%
O=C(Nc1cc(S(=O)(=O)Nc2ccc(Cl)cc2)ccc1O)c1ccc(S(=O)(=O)N2CCCCCC2)cc1	-1%	12µM*	0%	-4	u
CCc1c(C)sc(NC(=O)c2cc(-c3ccc(OC)c(OC)c3)on2)c1C#N	1%	-13%	-6%	5	-27%
CCc1ccccc1N1C(=O)N(CC(=O)c2ccc(Cl)cc2)c2ccccc2S1(=O)=O	x	x	x	x	27%
CC(C)(C)CC(C)(C)SSc1n[nH]c(=S)s1	-3%	27µM*	0%	x	u
CCCn1c(SCC(=O)Nc2ccccc2CC)nnc1C(C)C	-1%	3µM*	1%	-2	-17%
COc1ccc(/C=N/NC(=O)COc2ccc3ccccc3c2)c(C(=O)O)c1OC	-1%	27µM*	-1%	12	79µM*
c1ccc(-c2nn[nH]n2)c(Nc2cccc3c2CCCC3)c1	x	x	x	x	40µM*
CCc1ccc2occ(CC(=O)Nc3sc4c(c3C(=O)OC)CCC4)c2c1	x	x	x	x	12%
COc1ccc(C2=Nc3ccccc3N(C(=O)c3cccnc3)C2C(=O)NC2CCCC2)cc1 (centres undefined)	x	-17%	x	x	x
CC(C)N(C)CCOC(=O)/C=C/c1ccccc1	2%	-10%	-4%	-2	-15%
COc1ccc(S(=O)(=O)N2CCCCC2)cc1NC(=O)c1cccc(S(=O)(=O)N2CCOCC2)c1	-6%	-3%	0%	x	-12%
S=c1[nH]nc(Cn2nnc3ccccc32)n1-c1ccccc1	2%	-4%	1%	5	6%

Screening results (PubChem)
